# Screening results (PubChem BioAssay)
# Autophagy HCS: autophagy modulators in MEF cells, primary screen, imaging, high-content, MEF GFP-LC3; MEF GFP-LC3 puncta imaging; test concentration mostly 10 µM; hit rate 0.98% among 190,000; calls only at 10 µM (by protocol);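 active = percentage of spot-positive cells more than 3 SD above its plate mean, without a fluorescence outlier flag or 80% toxicity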
# HCT116 bCat-KO: primary screen for growth suppressors in beta-catenin knockout HCT116 cells (colon tumor, human); HCT116 beta-catenin knockout viability, CellTiter-Glo, 60 h; hits give low values; viability, % at 10 µM; hit rate 1.5% among 140,000;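 active = viability at or under a set limit, the compound median less 4 SD, cut at about 6% in these data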
# INS promoter inh: inhibitors of insulin promoter-driven GFP, primary screen, imaging, TRM-6 cells (human fetal islet line), eGFP reporter, cell count; reporter expression induced with tamoxifen; AID 1273, 2008; inhibition, % at 2 µM; hit rate 0.9% among 130,000;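 active = inhibition above the mean plus 3 SD, with well images judged a real hit on visual review, cut at about 60% in these data, passing the limit was not always enough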
# HCT116 PTEN-null: growth suppression of PTEN-null HCT116, primary screen, cell-based, CellTiter-Glo. viability, % at 10 µM. AID 827, 2007. hit rate 1.2% among 140,000. HCT116 PTEN-null viability, 60 h; hits give low values;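 active = viability at or below a set limit, 4 SD under the median of all tested compounds, cut at about 3.7% in these data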;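 note: PTEN knockout HCT116 line with beta catenin targeted HCT116 as companion control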
# Insulin prom up: insulin promoter activators in MIN6 cells, imaging, high-content screening, mouse beta cells | z-score at 5 µM | MIN6 insulin promoter-GFP reporter; hits give high values | hit rate 0.3% among 190,000;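 active = z-score above 3 at 5 µM with at least 500 cells counted in the well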
# Lmaj promast: Leishmania major promastigote growth inhibition, primary screen. Leishmania major promastigotes, resazurin fluorescence viability. inhibition, % at 10 µM. hit rate 9% among 200,000. AID 1063, 2008; in the data active = inhibition above about 50%;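 note: promastigotes grown with compound for 44 hours at 28 °C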
# Hits are given with their value; - = inactive; ? = inconclusive; . = no result given; + = active, no number. This is a sample that favours compounds with a hit; in the whole collection about 9.6% have one here.
SMILES,Autophagy HCS,HCT116 bCat-KO,INS promoter inh,HCT116 PTEN-null,Insulin prom up,Lmaj promast
O=C(CC1COc2ccccc2O1)NCCc1ccccc1 (configuration not stated),-,-,-,-,-,-
O=C(CNC(=S)N(Cc1ccccc1)Cc1cccnc1)NC1CC1,-,-,.,-,.,-
COc1cc2c(cc1OC)-c1nnc(C)n1C(C)(C)C2,-,-,-,-,-,-
O=C(Nc1ccccc1)N1CC=C(c2ccc(F)cc2)CC1,-,-,?,-,-,85
Cc1nc2ccccc2n1CCCOc1ccccc1,-,-,-,-,-,-
Cc1ccccc1/C=N/Nc1ncnc2nc[nH]c12,.,.,.,.,-,.
Cc1cccc(OCC(=O)N2CCC(N3CCCCCC3)CC2)c1,-,-,.,-,-,92.2
Cc1cccc2nc(=S)n(C(=O)c3ccco3)n12,-,-,.,-,-,-
CCCC(=O)NCCCc1nc2ccccc2n1CCC,-,-,.,-,-,-
Cc1ccc(-c2nn(CC(=O)NCc3cc(-c4nn(C)c(=O)c5ccccc45)ccc3C)c(=O)c3ccccc23)cc1,-,-,-,-,-,-
Cc1c(Cl)cccc1NC(=S)N1CCC(N(C)CC2CCCO2)CC1 (configuration not stated),-,.,-,.,-,83.5
Cc1onc(-c2ccccc2Cl)c1C(=O)NCCN1CCOCC1,-,-,-,-,-,-
O=C(CN1C(=O)COc2ccccc21)N(Cc1cccnc1)Cc1cccc(F)c1,-,-,-,-,-,94.6
CN1CCN(/N=C/c2ccc(N(C)c3ccccc3)cc2)CC1,-,.,-,.,-,83
CCOc1ccc(C(=O)N2CCN=C2SC)cc1OCC,+,-,.,-,-,-
N#CC1=C(N)Oc2cc(N)ccc2C1c1cccnc1 (configuration not stated),-,-,-,-,-,-
Cc1ccc(CNC(=O)COc2ccccc2-c2ccccc2)cc1,-,-,-,-,-,69.6
Cc1ccc(N/N=C(\C#N)C(=N)N2CCOCC2)cc1,-,-,-,-,-,87
CC(C)COCc1ccc(O)c2ncccc12,-,.,.,.,-,100
CC(=O)Nc1ccc(Nc2ccc(S(=O)(=O)C(F)(F)F)cc2[N+](=O)[O-])cc1,-,-,.,-,-,56
CCOC(=O)c1c(C)[nH]c(C(=O)N2CCCC(C(=O)c3ccccc3OC)C2)c1C (configuration not stated),.,.,.,.,-,.
CN(C)C(=O)COC(=O)/C=C/c1ccccc1[N+](=O)[O-],-,-,-,-,.,-
FC(F)(F)c1cccc(NC(=S)NCC(c2cccnc2)N2CCOCC2)c1 (configuration not stated),-,-,.,-,-,61
COc1ccccc1CC(=O)NC1CC(C)(C)NC(C)(C)C1,-,-,-,-,3.6,-
COc1ccc(CNc2nc3c(c(=O)n(Cc4ccc(Br)cc4)c(=O)n3C)n2C)cc1,-,-,-,-,-,-
SMILES,Autophagy HCS,HCT116 bCat-KO,INS promoter inh,HCT116 PTEN-null,Insulin prom up,Lmaj promast
O=C(Cn1c(=O)oc2cc(S(=O)(=O)N3CCCC3)ccc21)N1CCc2ccccc2C1,-,-,.,-,-,99.6
Cc1nnc(SCC(=O)N2CCC(Cc3ccccc3)CC2)n(N)c1=O,-,-,-,-,-,-
COc1ccc(C(=O)/C=C/c2ccc(OC3CSC3)cc2)cc1OC,-,-,-,-,-,-
Cc1cc(CN(C)Cc2ccc(OCC(O)CN(C)Cc3ccccc3)cc2)on1 (configuration not stated),-,.,.,.,-,88
Cc1ccc(C(C)C)c(OCCCN2CC(C)OC(C)C2)c1 (configuration not stated),-,-,-,-,.,97
C/C(=N\Nc1nc(Cl)c(Cl)cc1Cl)c1ccc(S(=O)(=O)NCc2ccco2)cc1,-,-,-,-,-,100
CC1Cc2ccccc2N1C(=O)CSc1nc2c(c(=O)n(C)c(=O)n2C)n1Cc1ccccc1 (configuration not stated),-,-,.,-,.,63.5
Cc1ccc(-n2c(-c3ccccc3)c[n+]3c2CCC3)cc1,-,.,-,.,?,98
O=c1oc(-c2cccc(Cl)c2)nc2c1cnn2-c1ccccc1,-,-,-,-,-,-
CCN(CC)CC(C)OC(=O)c1ccccc1Cl (configuration not stated),+,.,.,.,-,-
CC(=O)c1ccc(N2CCN(C(=O)c3cccc(Oc4ccccc4)c3)CC2)cc1,+,.,-,.,-,-
COc1ccc(CC(=O)NNC(=O)c2cnccn2)cc1,-,-,-,-,-,-
C=CCn1c(SCC(=O)NC2CCS(=O)(=O)C2)nc2scc(C3CC3)c2c1=O (configuration not stated),-,-,.,-,-,-
CCOC(=O)C1(CCc2ccccc2)CCN(Cc2c(O)cccc2OC)CC1,-,.,-,.,-,91
Cc1ccc(N(CC(O)CN(C)C)S(=O)(=O)c2ccccc2)cc1 (configuration not stated),-,-,-,-,-,-
CN(c1ccccc1)S(=O)(=O)c1cccc(NC(=O)c2cc(=O)c3ccccc3o2)c1,-,.,-,.,-,80
Cc1ccc(NC(=O)N2Cc3ccccc3CC2C(=O)NC(C)(C)C)cc1 (configuration not stated),-,-,-,-,-,-
Cc1ccsc1/C=N/NC(=O)c1ccccn1,-,-,-,-,-,59.5
CCOc1ccc(Nc2nc(N3CCCC3)nc(N3CCN(c4ccc(OC)cc4)CC3)n2)cc1,-,.,-,.,-,54.9
O=C(Nc1cccc(F)c1)c1c(O)c2cccc3c2n(c1=O)CCC3,-,.,-,.,-,-
O=C(Nc1ccc(Cl)c(Cl)c1)Nc1nnc(CSc2ccccc2)s1,-,2.2,-,2.6,.,-
Cc1nc(-c2ccccc2)cc(=O)[nH]1,-,-,.,-,-,-
CCOC(=O)Cn1c(=O)oc2cc(S(=O)(=O)N3CCN(c4ccccn4)CC3)ccc21,-,-,.,-,-,-
CCOC(=O)/C=C1\SCC(=O)N1CC(=O)NC(c1ccccc1)c1ccccc1,-,-,-,-,-,77
Cc1ccc(C(C)(C)C)c(OCCCn2ccnc2)c1,-,-,-,-,-,-
CCOc1ccc(NC2=NCCC(=O)N2Cc2cccs2)cc1,-,-,-,-,-,-
CCCCn1cc(C(C)(C)C)c(C#N)c1NC(C)=O,-,-,.,-,-,-
